TRHR ag – activates the human TRH receptor | TRHR cells, calcium flux fluo-8, FDSS agonist mode | activation, % at 2 µM | actives 0.18% (n = 360,000) | AID 493084; in the data active means activation above about 30%; further: 0% is about no effect
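In this calcium-flux screen, cells bearing human TRHR are dye-loaded with fluo-8, baselined for 10 cycles, then exposed to library compounds; positive kinetic calcium responses during the agonist phase mark hits, with TRH as control.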
HEK293 tox – cytotoxic in the GLP-1 receptor inverse agonist counter-screen; HEK293 cAMP-luciferase reporter cells, luminescence, 24 h; Potency, µM (top dose mostly 38.3 µM), inactives show at the top dose activity change, negative = inhibition, most hits filed as inhibitors; actives 0.13% (n = 410,000); AID 624418;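 further: loss of luciferase light is scored as toxicity; potency means the concentration at half of the fitted maximal effect; on the % scale 0 is the no-effect control and ±100 the full control effect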
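Step one: seed cells (200 cells/uL, DMEM with 10% Nu serum, 1% pen-strep). Step two: 12-hour incubation at 37 deg C. Step three: pin 23 nL compound, incubate 24 hr. Step four: add luciferase reagent, read luminescence 12 min later.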
TRPML1 inh – human mucolipin-1 channel inhibition; Q9GZU1; activity change, negative = inhibition, % (test concentration not listed); AID 624415; actives 0.02% (n = 390,000); TRPML1-inducible cells, Ca2+ dye fluorescence, FDSS; stronger effect = lower value; inhibition of EC80 agonist-evoked calcium signal; in the data active means activity change below about -50%; inconclusive means between about -30% and that limit;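 further: stimulus is agonist 54-4 at its EC80 concentration; on the % scale 0 is the no-effect control and ±100 the full control effect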
Target sequence (Q9GZU1 whole entry, looked up): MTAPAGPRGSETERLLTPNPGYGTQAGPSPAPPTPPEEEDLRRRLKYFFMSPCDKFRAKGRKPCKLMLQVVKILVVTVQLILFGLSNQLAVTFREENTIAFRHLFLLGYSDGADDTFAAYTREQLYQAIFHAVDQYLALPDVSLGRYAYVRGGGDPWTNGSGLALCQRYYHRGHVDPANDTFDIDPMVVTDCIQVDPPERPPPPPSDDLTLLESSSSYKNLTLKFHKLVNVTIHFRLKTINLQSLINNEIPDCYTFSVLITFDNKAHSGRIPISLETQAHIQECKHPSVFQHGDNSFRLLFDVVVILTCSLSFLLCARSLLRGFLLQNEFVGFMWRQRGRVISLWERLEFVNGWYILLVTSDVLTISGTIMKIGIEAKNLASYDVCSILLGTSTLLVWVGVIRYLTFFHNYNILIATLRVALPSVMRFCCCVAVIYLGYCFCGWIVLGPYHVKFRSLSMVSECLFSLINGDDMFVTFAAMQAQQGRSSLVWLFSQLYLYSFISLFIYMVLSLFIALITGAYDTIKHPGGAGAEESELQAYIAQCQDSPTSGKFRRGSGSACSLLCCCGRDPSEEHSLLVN
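Calcium fluorescence in TRPML1-DL cells induced overnight with Tet: a 110 s read after compound pin addition, then a 110 s antagonist read after challenge with 54-4 at 4 uM final (EC80).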
PTHR1 ag – agonists of human PTHR1 parathyroid hormone receptor | Q03431 | HEK293 GP2 PTHR1 cells, GloSensor cAMP luminescence, 1 h | Potency, µM (doses to about 115 µM), for inactives: at the top dose activation, usual class: activators | actives 0.075% (n = 410,000) | AID 743266; further: potency means the concentration at half of the fitted maximal effect; nearly all actives have a fitted effect of over 55% in size
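HEK-293-derived GP2 cells expressing PTHR1 and a GloSensor cAMP reporter, 3,000/well, plated overnight, given luciferin plus IBMX (each 0.5 mM as added) for 1 h at 37 °C, then compound for 1 h at 37 °C. Luminescence was read after 15 min at room temperature.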
TRHR enhancer – TRH receptor (human) allosteric enhancement | P34981 | TRHR cells, fluo-8 calcium fluorescence, EC20 TRH enhancement | enhancement, % at 2 µM | actives 0.66% (n = 360,000); in the data active means enhancement above about 30%; further: 0% is about no effect
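Enhancer read-out: after compound pinning and an initial kinetic agonist-mode read, an EC20 of TRH (10 nM final) was injected and fluo-8 calcium signal (Ex 480/Em 530) followed at 1 s/cycle for 100 cycles in TRHR-expressing cells.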
TRPML1 ag – agonists of human TRPML1 channel. activation, % (no concentration beside the values). Q9GZU1. actives 0.12% (n = 410,000). AID 624414. TRPML1-expressing cells, Ca2+ dye fluorescence, FDSS; in the data active means activation above about 50%; inconclusive means mostly about 30% to 49%; further: 0% is about no effect
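TRPML1-DL cells, Tet-induced overnight (~16 h, 37 degrees C), loaded 45-90 min at room temperature with Ca8 no-wash calcium dye plus quencher. FDSS fluorescence: 10 s baseline, compound pin-transfer, 110 s agonist read, then EC80 54-4 (4uM final) and 110 s antagonist read.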
Active calls of the source: *; [ ] = remark or other dose. In the library only some 0.93% were active in any assay of this set; here they are far more common. Unless noted, the call rests on the fitted dose curve; in most records, active means well fitted curve in the direction sought with a large enough effect; inconclusive means small, poorly fitted or top-dose-only effect, or another doubt; inactive means no such curve, though single readings can be large; an effect the other way counts as inactive or inconclusive.

For CC(NC(=O)C(=O)NCCCn1ccnc1)c1ccccc1 (centres undefined) the results were TRHR ag 0, HEK293 tox -1%, TRPML1 inh -8, PTHR1 ag inactive, TRHR enhancer -2 and TRPML1 ag 2.
CCCCCCN1C=CC(=C/C=C(\C#N)C(=O)OCC)C=C1 was read as TRHR ag 165*, HEK293 tox -26%, TRPML1 inh -12, PTHR1 ag inactive, TRHR enhancer 31* and TRPML1 ag 60*.
CCC(=O)N1CCc2cc(CNC(=O)c3cccc(N(C)C)c3)ccc21 was read as TRHR ag -1, HEK293 tox 1%, TRPML1 inh -26, PTHR1 ag inactive, TRHR enhancer 35* and TRPML1 ag 1.
For C/C(=N\NC(N)=S)C1(C)CCCCC1 the results were TRHR ag 0, HEK293 tox inconclusive, TRPML1 inh 3, PTHR1 ag inactive, TRHR enhancer -1 and TRPML1 ag 0.
For O=C(CN1C(=O)c2ccccc2C1=O)NC1CCCCCC1 the results were TRHR ag 0, HEK293 tox -6%, TRPML1 inh -3, PTHR1 ag inactive, TRHR enhancer 33* and TRPML1 ag 1.
Cc1ccc(/C=C2\SC(=S)N(CCCC(=O)Nc3cc(C)on3)C2=O)cc1 was read as TRHR ag 0, HEK293 tox -3%, TRPML1 inh -3, PTHR1 ag inactive, TRHR enhancer 0 and TRPML1 ag -1.
CC(=O)Nc1ccc(NC(=O)COc2ccc3c(c2)CCC3)cc1 was read as TRHR ag -1, HEK293 tox 3%, TRPML1 inh 6, PTHR1 ag -39%, TRHR enhancer 2 and TRPML1 ag 1.
`CCCN(C)CCCOc1cc2nc(N3CCCN(C)CC3)nc(NC3CCN(C)CC3)c2cc1OC` gave TRPML1 ag 0.
COc1cccc(/C=N/NC(=O)CC(=O)NCCc2ccccc2)c1OC was read as TRHR ag 0, HEK293 tox -3%, TRPML1 inh 10, PTHR1 ag inactive, TRHR enhancer 33* and TRPML1 ag 0.
`CCOC(=O)CSc1nc2ccccc2n1CC(=O)NC(C)(C)C` gave TRHR ag 1, HEK293 tox -8%, TRPML1 inh -7, PTHR1 ag inactive, TRHR enhancer 30* and TRPML1 ag 1.
Screening COC(=O)c1nc(Nc2cc(F)cc(F)c2)nc(NC2CCCC2)n1 returned TRHR ag 2 and TRHR enhancer -1.
O=C1CC(c2nc3ccccc3[nH]2)CN1c1ccccc1 (centres undefined) was read as TRHR ag -1, HEK293 tox -3%, TRPML1 inh 17, PTHR1 ag 28%[57.5 µM], TRHR enhancer 31* and TRPML1 ag 0.
CCNC(=O)C1CCCN1C(=O)C(CCCN=C(N)N)NC(=O)C(CC(C)C)NC(=O)C(Cc1cn(Cc2ccccc2)cn1)NC(=O)C(Cc1ccc(O)cc1)NC(=O)C(CO)NC(=O)C(Cc1c[nH]c2ccccc12)NC(=O)C(Cc1cnc[nH]1)NC(=O)C1CCC(=O)N1 (centres undefined) was read as TRHR ag 0, HEK293 tox -3%, TRPML1 inh 8, PTHR1 ag -24%, TRHR enhancer -7 and TRPML1 ag 0.
Screening CCCN(Cc1cc2ccc(C)cc2[nH]c1=O)C(=O)c1ccccn1 returned TRHR ag 0, HEK293 tox 5%, TRPML1 inh -8, PTHR1 ag inconclusive, TRHR enhancer -5 and TRPML1 ag 1.
`COC(=O)C1=C(C)N(C2CCCCC2)C(=O)/C1=C\c1cccs1` gave TRHR ag 0, HEK293 tox -2%, TRPML1 inh 2, PTHR1 ag inactive, TRHR enhancer 40* and TRPML1 ag 0.
Screening Cc1ccc(CNC(=O)CSc2nc3n[nH]c(C)c3c(=N)n2-c2ccccc2Cl)cc1 returned TRHR ag 0, HEK293 tox 2%, TRPML1 inh -8, PTHR1 ag inactive, TRHR enhancer -2 and TRPML1 ag 3.
`OC(c1cc(-c2cccc(Cl)c2)nc2ccccc12)C1CCCCN1` (centres undefined) gave HEK293 tox 10µM*, TRPML1 inh 6, PTHR1 ag -6% and TRPML1 ag 0.
Screening CCN(CC)c1ccc2c(c1)oc(=O)c1c(Cl)cc(=O)oc12 returned TRHR ag 75*, HEK293 tox 92%, TRPML1 inh -13, PTHR1 ag inactive, TRHR enhancer -10 and TRPML1 ag 69*.
For CC(=O)N1CCCc2cc(S(=O)(=O)N3CCC(C(=O)NCc4ccc(N(C)C)cc4)CC3)ccc21 the results were TRHR ag 0, HEK293 tox 2%, TRPML1 inh -16, PTHR1 ag -27%, TRHR enhancer 39* and TRPML1 ag 0.
Screening COCCNC(=O)/C(C#N)=C/c1ccc(N2CCOCC2)o1 returned TRHR ag 11, HEK293 tox -11%, TRPML1 inh -15, PTHR1 ag inactive, TRHR enhancer -2 and TRPML1 ag 4.
Screening CCCOc1ccc(C(=O)NC(=S)NNC(=O)c2c(-c3ccccc3)noc2C)cc1 returned TRHR ag 48*, HEK293 tox 5%, TRPML1 inh 39, PTHR1 ag 5%, TRHR enhancer -7 and TRPML1 ag 65*.
Screening CCOC(=O)c1ccc2c(c1)N(CC(=O)N1CCCCC1)C(=O)C(C)(C)O2 returned TRHR ag 0, HEK293 tox -32%, TRPML1 inh 26, PTHR1 ag inactive, TRHR enhancer -5 and TRPML1 ag -1.
For C1CCN(c2nc3nonc3nc2N2CCCCC2)CC1 the results were TRHR ag 0, HEK293 tox 2%, TRPML1 inh -7, PTHR1 ag inactive, TRHR enhancer 0 and TRPML1 ag 1.
COc1cccc(-c2nc(CS(=O)(=O)CC(=O)Nc3ccc(F)cc3F)c(C)o2)c1 was read as TRHR ag 0, HEK293 tox 0%, TRPML1 inh 5, PTHR1 ag -26%, TRHR enhancer 30* and TRPML1 ag -1.
`CC(C)c1ccc(CNC(=O)C(=O)NCCCn2ccnc2)cc1` gave TRHR ag 0, HEK293 tox -3%, TRPML1 inh 1, PTHR1 ag inactive, TRHR enhancer 32* and TRPML1 ag -1.
`O=C1c2ccccc2C(=O)c2c1cccc2N(CCO)CCO` gave TRHR ag 0, HEK293 tox -34%, TRPML1 inh -4, PTHR1 ag -10%, TRHR enhancer -2 and TRPML1 ag -1.
`Cc1cc2c(s1)c1cnn(Cc3ccc(Cl)cc3)c(=O)c1n2C` gave TRHR ag 0 and TRHR enhancer 0.
Cc1cc2c(s1)c1cnn(Cc3ccc(C(F)(F)F)cc3F)c(=O)c1n2C was read as TRHR ag 1 and TRHR enhancer 2.
Screening O=[N+]([O-])c1ccc2c(c1)C=C/C2=C/c1ccccc1 returned TRPML1 ag -1.

Bioassay records from PubChem.
